Assay results from PubChem BioAssay (NCI).
This is part of a sample that, as a whole, favours compounds with a hit. Of some 83,000 tested, about 20% had one in any assay.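 Growth was measured after 48 h exposure to one concentration of compound in 96-well plates. Values under 10 count as active.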 A number with no mark means an inactive call. The source made the active and inactive calls.

What follows are compounds tested on HL-60(TB) leukemia (assay: NCI-60 one-dose screen, 48 h (100 = growth as untreated, 0 = no growth, -100 = all killed)). Details: 10 µM unless noted.
CCc1ccc(-c2ccc(Nc3ccccc3)nn2)cc1S(N)(=O)=O was tested, and the growth was 47.4%. With COc1ccccc1Nc1nc(-c2cc3cccc(C(F)(F)F)c3oc2=O)cs1 the growth was -5.62% (active). In the case of N#CSCC1CC(O)(c2ccccc2)CC(c2ccc(Cl)cc2)O1 (stereo not given), the growth is reported as -30.9% (active). In the case of CN([N-]C(=O)CC(=O)[N-]N(C)C(=S)c1ccccc1)C(=S)c1ccccc1.[Cu+2], the growth is reported as -15.6% (active). With CCOC(=O)N1C2CCC(C2)N1C(=O)OCC the growth was 92.4%. CCOC(=O)C1=C(C)N2C(=NC3=C(CCCC/C3=C\c3cc(OC)c(OC)c(OC)c3)C2c2cc(OC)c(OC)c(OC)c2)S1 (stereo not given) showed a growth of 49.9%. Work on N#Cc1ccc(C(=O)CSc2nccc(Nc3ccc(C(=O)O)cc3)n2)cc1 yielded a growth of 99.5%. With CCOC(=O)n1ccn(C)c1=S the growth was 101%. CC(C)=CCc1cc(O)cc2c1OC(C=C(C)C)C1=C2C(=O)C2=C(NCCS2(=O)=O)C1=O (stereo not given) was tested, and the growth was -35.7% (active). In the case of COc1ccc2c(c1)C(C)Cc1c(ncnc1-n1cnc3ccccc31)N2C (stereo not given), the growth is reported as -5.85% (active). CC(C)(CCCN=C(N)Nc1ccc(Cl)cc1)c1ccc(F)cc1 was tested, and the growth was 93.4%. For COc1cc(/C=N/n2c(CN3CCOCC3)nc3ccccc3c2=O)cc(OC)c1OC, the growth was 98.1%. Work on Cc1cccc(-n2c(C)nc3ccc(N4CCCNC4=O)cc3c2=O)c1 yielded a growth of 109%. CCCCn1sc(=O)n(Cc2ccc(CNC(=O)OCc3ccc4c(Cl)cc(Cl)c(O)c4n3)cc2)c1=O showed a growth of 67.9%. With C/C1=C\CC[C@@]2(C)O[C@H]2[C@H]2OC(=O)C(CN3CCN(CC4C(=O)O[C@H]5[C@H]4CC/C(C)=C/CC[C@@]4(C)O[C@@H]54)CC3)[C@@H]2CC1 (stereo not given in full) the growth was 98.7%. O=C(NNc1nc(Cl)nc(N2CCN(C(c3ccccc3)c3ccccc3)CC2)n1)c1ccccc1 was tested, and the growth was -22.5% (active). Compound C=C(C)[C@@H]1CC[C@]2(CN)CC[C@]3(C)[C@H](CC[C@@H]4[C@@](C)(CCCN)[C@H](C(=C)C)CC[C@]43C)[C@@H]12 has a growth of 53.3%. Compound CC(C)(C)c1ccc2oc(=O)n(SC(Cl)(Cl)Cl)c2c1 has a growth of 70.2%. In the case of Fc1ccc2c(-c3cncn3CCc3ccccc3)c[nH]c2c1, the growth is reported as 85.8%. COc1ccc(/C=C/C(=O)c2c(C)nc3ccccc3c2/C=C/c2ccccc2)cc1O gave a growth of 49.1%. Compound O=c1cc(CSc2nnc(-c3ccccc3)n2-c2ccc(F)cc2)c2ccc3ccccc3c2o1 has a growth of 99.5%. With Cc1c([C@H](C(Cl)Cl)[C@H](O)[C@H]2C[C@H](C)C(=O)O2)ccc2c1C(=O)[C@H]1[C@H]2C[C@@H](Br)[C@@]23O[C@@H](CO[C@H]2O)CC13C (stereo not given in full) the growth was -16.4% (active). For CNc1nc2c(s1)C(c1cccc(F)c1)CC(=O)N2 (stereo not given), the growth was 97.5%. O=C(NCCNC(=O)Oc1cccc2ccccc12)Oc1cccc2ccccc12 gave a growth of 79.7%. Compound O=C(O)c1cc([N+](=O)[O-])ccc1Br has a growth of 105%. In the case of C=C1C(=O)O[C@H]2[C@H]1CC/C(COC(=O)NCc1ccc(OC)c(OC)c1)=C\CC[C@@]1(C)O[C@@H]21, the growth is reported as 35.8%. In the case of CCN1C2=C(SC(=S)C1=C1SC(C(=O)OC)=C(C(=O)OC)S1)SC(=Nc1ccc(OC)cc1)C2=O, the growth is reported as 26%. With CCCc1cc2cc(-n3nc(C)c4c3CC(C)(C)CC4=O)cc(NC3CCC(O)CC3)c2c(=O)[nH]1 (stereo not given) the growth was 2.27% (active). For C#CC#CC#CC#CC#CC#CC#CC#CCC1OC[C@H](COC(=O)O[C@@H](C(=O)O[C@H]2C[C@@]3(O)[C@@H](OC(=O)c4ccccc4)[C@@H]4[C@]5(OC(C)=O)CO[C@@H]5C[C@H](O)[C@@]4(C)C(=O)[C@H](OC(C)=O)C(=C2C)C3(C)C)[C@@H](NC(=O)c2ccccc2)c2ccccc2)O1 (stereo not given in full), the growth was 8.1% (active). O=C/C=C/c1ccc([N+](=O)[O-])cc1Cl showed a growth of 82.6%. With CCOC(=O)c1c(Cl)c2c(n1Cc1cc(OC)cc(OC)c1)-c1oncc1CCC2 the growth was 0.728% (active). O=C(Nc1cccc(-n2cc(-c3ccncc3)c(-c3ccc(O)c(Cl)c3)n2)c1)c1cc(C(F)(F)F)cc(C(F)(F)F)c1 gave a growth of 58.9%. COc1ccc(NC(=O)c2ccc(/C=C/C(=O)c3ncc[nH]3)cc2)cc1 showed a growth of 33.6%. For O=[N+]([O-])c1ccc(O)cc1Br, the growth was 99.9%. CC(C)COC(=O)NC(C)(C)C showed a growth of 85.2%. For O=C(/C=C/C12c3ccccc3C(c3ccccc31)C1C(=O)NC(=O)C12)c1ccncc1 (stereo not given), the growth was 2.98% (active). For Cc1ccc(S(=O)(=O)OCCCOS(=O)(=O)c2ccc(C)cc2)cc1, the growth was 54.4%. Work on C=C(C)[C@@H]1C[C@H](O)Cc2cc(Cl)cc(Cl)c2N1 yielded a growth of 112%. For Fc1ccc(/C=C/c2cc(/C=C/c3ccc(F)cc3)n(-c3cc(F)cc(F)c3)n2)cc1, the growth was 78.9%. Compound COc1ccc2c(c1)C(=O)CC(c1ccccc1OC)O2 (stereo not given) has a growth of 88.2%.
